Data reported in PubChem BioAssay (NCATS).
Unmarked numbers belong to inactive results. The source made the active and inactive calls. The rule behind the calls is not given here.

The compounds below were run on HIV-1 nucleocapsid protein NCp7 (binding to TG oligonucleotide) (assay: HIV Nucleocapsid (AID 346;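 note: potency is for inhibitors that block NC binding and lower polarization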)). Details: HIV-1 NC / fluorescein-TGTGTGTG probe, fluorescence polarization.
Outline: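 Inhibition of nucleocapsid binding to single-stranded 5'-TGTGTGTG probe (10 nM) was measured by fluorescence polarization after 1 hr at room temperature with 100 nM protein under high-salt, zinc-containing, reducing conditions.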
Potency is the fitted concentration of half-maximal effect.

Structure (SMILES)	Potency
O=c1c(-c2ccc(F)cc2)nc2cnc(Oc3ccccc3)nc2n1C[C@H]1CCCO1	> 20 µM
Cc1nc2cnc(N(C)C)nc2n(CCC#N)c1=O	> 20 µM
COCCn1c(=O)c(-c2cc(F)cc(F)c2)nc2cnc(Oc3cccc(Cl)c3)nc21	> 20 µM
COc1ccc(NC(=O)N2CCCC3(CCN(C(=O)c4c(C)noc4C)CC3)C2)cc1	> 20 µM
Cn1cccc1C(=O)N1CCC[C@@]2(CCN(c3ncccn3)C2)C1	> 20 µM
Cc1cnc(CNc2cc(-c3cccc(NS(C)(=O)=O)c3)ncn2)cn1	> 20 µM
CC(=O)N1CCC[C@@]2(CCN(C(=O)Nc3ccccc3)C2)C1	> 20 µM
O=S(=O)(c1ccccc1)N1CCC2(CCN(c3ccncc3)CC2)CC1	> 20 µM
CN(Cc1ccco1)c1cc(-c2ccccc2Cl)ncn1	> 20 µM
COc1ccc(-c2nc3cnc(N(C)C)nc3n(Cc3ccc(F)cc3)c2=O)cc1	> 20 µM
COCCn1c(=O)c(-c2cc(F)cc(F)c2)nc2cnc(Oc3ccc(OC)cc3)nc21	> 20 µM
CC(C)NC(=O)N1CC[C@@]2(CCCN(S(C)(=O)=O)C2)C1	> 20 µM
COc1ccccc1-c1cncnc1N(C)Cc1ccco1	> 20 µM
COCCn1c(=O)c(-c2ccccc2)nc2cnc(Oc3ccccc3)nc21	> 20 µM
CCNc1ncc2nc(-c3ccc(F)cc3)c(=O)n(C)c2n1	> 20 µM
CNc1ccnc(-c2ccccc2CN(C)C)n1	> 20 µM
COc1ccc(C(=O)N2CCC3(CC2)CCN(c2ccccc2)CC3)cc1	> 20 µM
CN(C)c1ncc2nc(CCc3ccccc3)c(=O)n(-c3ccccc3)c2n1	> 20 µM
N#Cc1ccc(CN2CC3(CCN(C(=O)c4cc(C(F)(F)F)cc(C(F)(F)F)c4)CC3)C2)cc1	> 20 µM
N#Cc1cccc(-c2cncnc2NCc2cccs2)c1	> 20 µM

Structure (SMILES)	Potency
Cc1cnc(CNc2ncnc3ccc(-c4ccc(C(=O)N(C)C)cc4)cc23)cn1	> 20 µM
COc1ccc(C(=O)N2CCC3(CCCN(c4ncccn4)C3)CC2)cc1	> 20 µM
Cn1cc(-c2nc3cncnc3n(-c3ccccc3)c2=O)c2ccccc21	4.43 µM (active)
COc1cccc(Cn2c(=O)c(-c3ccccc3)nc3cncnc32)c1	> 20 µM
COc1cccc(-c2nccc(NCCc3c[nH]c4ccc(OC)cc34)n2)c1	> 20 µM
CC(=O)N1CCC[C@@]2(CCN(Cc3nccs3)C2)C1	> 20 µM
COc1ccc(C(=O)N2CCC3(CCCN(C(=O)Nc4cccc(F)c4)C3)CC2)cc1	> 20 µM
CC(=O)N1CCC2(CCCN(c3ccccc3)C2)CC1	> 20 µM
Cc1noc(C)c1-c1nc(N2CCN(C)CC2)c2ccccc2n1	> 20 µM
COCCn1c(=O)cnc2cnc(N(C)C)nc21	> 20 µM
COc1ccc(Oc2ncc3nc(C)c(=O)n(C)c3n2)cc1	> 20 µM
O=c1c(-c2ccc(F)c(F)c2)nc2cncnc2n1Cc1ccccc1	> 20 µM
COc1cccc(Cn2c(=O)c(C)nc3cnc(Nc4cccc(OC)c4)nc32)c1	> 20 µM
Cc1noc(C)c1-c1ccc2ncnc(Nc3ccc(F)cc3)c2c1	> 20 µM
COC(=O)N1CCC2(CCCN(C(=O)Nc3cccc(C#N)c3)C2)CC1	> 20 µM
CS(=O)(=O)Nc1cccc(-c2cc(Nc3ccccc3)ncn2)c1	> 20 µM
Cc1cccc(CNc2ccnc(-c3cccc(NS(C)(=O)=O)c3)n2)c1	> 20 µM
CN(Cc1ccco1)c1ncncc1-c1ccc2c(c1)OCO2	> 20 µM
COc1ccc(-n2c(=O)c(-c3cn(C)c4ccccc34)nc3cnc(OC)nc32)cc1	> 20 µM
COc1ccc(C(=O)N2CCC3(CCN(Cc4ccncc4)CC3)CC2)cc1	> 20 µM
